In the library only some 2.4% were active in any assay of this set; here they are far more common.
D2 PAM-1: positive allosteric modulators of human D2 dopamine receptor | P14416 | HEK293 T-REx D2, calcium flux, EC20 dopamine potentiation | potentiation, % at 10 µM | 340,000 compounds, 0.34% hits | AID 485347;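 active = potentiation over 3 SD above the plate norm, cut at about 30% in these data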; also: 0% is about no effect
Target sequence (P14416 whole entry, looked up): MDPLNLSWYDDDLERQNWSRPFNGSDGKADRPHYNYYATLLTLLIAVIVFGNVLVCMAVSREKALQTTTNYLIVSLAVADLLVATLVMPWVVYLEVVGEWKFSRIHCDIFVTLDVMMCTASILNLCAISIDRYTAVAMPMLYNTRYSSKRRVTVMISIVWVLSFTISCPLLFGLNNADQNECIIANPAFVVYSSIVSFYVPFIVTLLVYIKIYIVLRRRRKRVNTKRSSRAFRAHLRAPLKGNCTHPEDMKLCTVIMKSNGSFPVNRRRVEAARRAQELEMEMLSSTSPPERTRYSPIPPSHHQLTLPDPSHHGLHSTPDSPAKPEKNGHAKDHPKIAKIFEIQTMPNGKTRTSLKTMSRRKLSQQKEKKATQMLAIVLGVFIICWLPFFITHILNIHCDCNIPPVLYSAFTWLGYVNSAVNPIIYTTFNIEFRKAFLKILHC
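Tetracycline-induced Hek293 Trex D2 cells, force-coupled to calcium, loaded with no-wash calcium dye. Compound added with 180 s kinetic read for agonism, then EC20 dopamine and a further 180 s read for potentiation.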
D2 ag-1: activates the human D2 dopamine receptor | DiscoveRx PathHunter D2 beta-arrestin, luminescence, 90 min; 100% = 57 uM dopamine signal | activation, % (test concentration not listed) | 360,000 compounds, 0.084% hits; in the data active = activation above about 40%; inconclusive = between about 15% and that limit
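DiscoveRx PathHunter D2 beta-arrestin cells (2,100/well) attached overnight, then compound-stimulated 90 min at 37 C in HBSS/10 mM HEPES/0.1% Tween-20 buffer; beta-galactosidase complementation read by luminescence after 1 h at ambient temperature. Dopamine 57 uM final (EC100) as control.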
D2 ag-2: D2 dopamine receptor (human) agonism. activation, % at 2 µM. HEK293 T-REx D2 cells, calcium flux agonist mode. P14416. AID 485358. 340,000 compounds, 0.53% hits;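 active = activation over 3 SD above normal in the single-dose calcium agonist read, cut at about 30% in these data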; also: 0% is about no effect
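Agonism is scored from calcium flux in a force-coupled, inducible HEK293 cell line expressing D2, read kinetically for 180 s after compound addition against dopamine controls.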
D2 PAM-2: human D2 receptor positive allosteric modulation | DiscoveRx D2 beta-arrestin cells, luminescence, 90 min; 100% = 57 uM dopamine signal | potentiation, % (test concentration not listed) | 360,000 compounds, 0.23% hits; in the data active = potentiation above about 50%; inconclusive = mostly about 30% to 49%
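PathHunter beta-arrestin assay in DiscoveRx D2 cells. Compounds were added with an EC20 of dopamine (50 nM final) for 90 min at 37 deg C. Luminescence was read 1 h after detection reagent, with 57 uM dopamine as the EC100 control.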
D2 antagonist: antagonists of human D2 dopamine receptor; HEK293 TREx D2 cells, calcium flux, dopamine EC80; 340,000 compounds, 2% hits; inhibition, % at 10 µM; AID 485344; in the data active = inhibition above about 30%; inactive = below that, where a call was filed; also: 0% is about no effect
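Read-out: kinetic calcium fluorescence (1 cycle/s) in inducible HEK293 T-REx D2 cells after an EC80 dopamine addition that followed 180 s compound preincubation. Loss of the dopamine response indicates antagonism.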
* = called active by the depositor; ? = inconclusive; . = no result shown.

SMILES	D2 PAM-1	D2 ag-1	D2 ag-2	D2 PAM-2	D2 antagonist
[O-][n+]1onc2c3cc(-c4ccccc4)nnc3ccc21	3.0	7.6	-1.2	52.7*	-23.2
Cc1cc(C)cc(N(CC(=O)N2CCCCCC2)S(C)(=O)=O)c1	-2.4	6.6	-0.7	2.2	34.2*
CC(=O)Nc1ccc(NC(=O)CCS(=O)(=O)c2ccc3c(c2)oc(=O)n3C)cc1	-9.2	-2.4	0.3	-9.9	-0.5
O=C(CSc1ncccc1C(=O)Oc1ccccc1Cl)Nc1ccc(C(F)(F)F)cc1Cl	7.3	.	-1.0	.	.
COc1cc(C2Nc3cccc4cccc(c34)N2)ccc1OC(C)=O	6.2	7.5	-0.6	?	-4.4
CCOC(=O)c1c(S(=O)(=O)N2CCCC(C(=O)N3CCN(c4cc(C)ccc4C)CC3)C2)c(C)n(C)c1C (stereo unspecified)	-8.6	.	0.4	.	.
CCOC(=O)C1CCN(C(=O)CN(c2ccc3c(c2)OCO3)S(C)(=O)=O)CC1	1.3	-2.3	0.7	-16.3	45.3*
CCOc1ccc(NS(=O)(=O)c2ccc3c(c2)CCCN3C(=O)C2CCC2)cc1	2.7	.	0.5	.	.
COc1cc2c(cc1OC)C(COc1cc(C)cc(C)c1)N(C(C)=O)CC2 (stereo unspecified)	5.1	-0.9	0.8	-10.0	8.0
Cc1ccc(/C=C/C(=O)Nc2ccc(Cl)cc2Cl)cc1	-2.7	.	0.1	.	.
COc1ccccc1Cn1c(-c2ccccc2OC)nc2ccccc21	9.6	-2.1	1.0	-9.5	21.9
O=C(OCc1ccccc1)C1=[N+]([O-])OC(C(=O)OCc2ccccc2)C1c1c[nH]c2ccccc12 (stereo unspecified)	1.7	5.8	-0.7	62.8*	-11.4
Cn1c(SCc2ccccc2)nnc1-c1c[nH]c2ccccc12	6.9	-3.6	0.5	-8.2	35.2*
C[C@H](O)[C@@H]1CN2CCc3c([nH]c4ccc(-c5ccc6c(c5)OCO6)cc34)[C@@H]2C[C@@H]1N(C)C(=O)NC1CCCCC1	.	-4.5	.	-8.5	.
O=C(Nc1ccc(Cl)c(C(F)(F)F)c1)N1CCCC(O)C1 (stereo unspecified)	3.9	-0.5	0.5	-26.0	30.4*
Cc1cccc(C)c1Nc1sc(C(=O)c2ccccc2)c(N)c1C(=O)Nc1ccc(F)cc1	-6.7	.	0.6	.	.
CC(NC(=O)C1CCCN1C(=O)OC(C)(C)C)C(=O)OCc1ccccc1 (stereo unspecified)	.	-5.2	.	0.5	.
Oc1ccccc1-c1cncn1Cc1ccccc1	9.2	-3.6	0.1	-4.7	-3.8
CCOC(=O)N1CCN(S(=O)(=O)c2c(C)cc(C)cc2C)CC1	2.6	0.8	0.3	-8.3	54.0*
CC(=O)Nc1ccc(N/C=C/C(=O)c2ccco2)cc1	-14.6	-2.6	-0.1	1.9	-8.6
Nc1cc(N)nc(SCCc2ccccc2)n1	-1.3	1.9	1.3	1.0	47.1*
CC1CCN(Cc2c(C(=O)N/N=C/c3cccc(Cl)c3)nnn2-c2nonc2N)CC1	37.5*	1.0	0.2	-12.8	-8.0
c1coc(CNc2nc(-c3ccncc3)cs2)c1	32.1*	2.3	.	13.2	.
Cc1ccc(CNC(=O)c2cc(S(=O)(=O)N3CCOCC3)cn2C)cc1	-8.5	-0.4	-0.1	-0.4	-4.1
Cc1cc(Br)ccc1NC(=O)c1cc2c(s1)-c1ccccc1SC2	.	.	-0.2	.	.
SMILES	D2 PAM-1	D2 ag-1	D2 ag-2	D2 PAM-2	D2 antagonist
Cn1c(SCc2nc3ccccc3c(=O)[nH]2)nc2ccccc21	-0.1	-3.1	-0.2	-11.2	8.4
Cc1nnc(NC(=O)c2ccc(S(=O)(=O)N3CC(C)CC(C)C3)cc2)o1 (stereo unspecified)	35.3*	-6.7	0.2	-7.7	-4.1
Cc1ccc(C)c(NC(=O)CCN2CCc3ccccc3C2)c1	-19.7	-1.4	1.2	-8.3	31.3*
C=CCc1cc(Cl)ccc1OCCNCCCOC	-33.5	-1.3	1.4	-15.6	37.1*
CCCCCn1cnc2c(=S)nc(N)[nH]c21	8.3	2.3	1.7	-6.0	48.6*
COc1ccc(C)cc1NC(=O)N1CCC(CN2CCC(C)CC2)CC1	-0.4	.	1.5	.	.
COCCNC(=O)c1cc2c(=O)n(C)c3ccccc3c2n1C	0.4	8.7	0.5	1.6	-0.5
CCCCN(C(=O)c1c(CC)noc1C)c1c(N)n(CC(C)C)c(=O)[nH]c1=O	-8.0	1.7	0.3	15.3	2.3
COc1ccc(-c2c(-c3ccc4c(c3)OCO4)c3ccccc3n2C)cc1	.	0.0	.	.	.
CC1(C(=O)NCc2ccc(F)cc2)Oc2ccccc2NC1=O (stereo unspecified)	-14.9	-0.3	-0.4	4.7	75.8*
O=C(N/N=C/c1cc(Br)c(Br)o1)c1cc2ccccc2o1	-23.9	6.1	-0.2	-36.8	33.1*
O=C(NCCCN1CCCCC1)c1ccc2c(c1)ncn2C1CCCC1	-4.3	-4.1	0.5	-24.5	30.1*
O=C(CN1C(=O)c2ccccc2C1=O)N1CCCCC1	3.5	-4.3	0.7	-0.8	-13.9
Brc1cccc(-c2nc(-c3ccncc3)no2)c1	7.5	-0.8	0.5	-20.5	40.9*
COCC(=O)N(Cc1nc2sc(C)c(C)c2c(=O)[nH]1)C1CCCCC1	12.0	-4.3	-1.9	-4.6	31.1*
CC(C)c1ccc(NC(=O)C2CCN(S(=O)(=O)c3ccc4c(c3)NC(=O)CO4)CC2)cc1	-14.4	1.3	0.2	-13.9	-4.4
Cc1cc2nc(C3CCCN(C(=S)Nc4ccccc4)C3)[nH]c2cc1C (stereo unspecified)	7.3	-0.1	-1.0	-8.3	31.0*
CC(COc1ccccc1)N1CCC(CO)(CCc2ccccc2)CC1 (stereo unspecified)	-17.1	-0.6	17.4	-15.2	51.5*
O=C(Nc1cccc(-n2cnnn2)c1)c1ccc(Cl)cc1Cl	-5.5	3.1	-1.3	-17.9	-14.4
CCOC(=O)C1CCCN(C(=O)c2cc(Cl)ccc2Cl)C1 (stereo unspecified)	-6.4	-0.2	-0.8	1.5	30.8*
O=C(CCc1nnc(-c2ccc(-c3ccccc3)cc2)o1)N1CCCCC1	16.0	6.9	1.4	-5.6	62.2*
CN1CCC(Oc2ccccc2Sc2ccccc2)CC1	-17.3	-3.1	1.1	-45.2	32.4*
CC(NC(=O)CN1CCN(c2ccc(Cl)cc2)CC1)c1ccccc1 (stereo unspecified)	5.9	-4.6	-0.1	-3.1	-6.8
COC(=O)c1c(C(=O)OC)c2cc(C(=O)c3ccccc3)ccn2c1Cl	47.2*	-3.3	0.2	-13.0	3.1
CCc1ccc2oc(=O)cc(CN3CCN(Cc4ccccc4)CC3)c2c1	-20.9	-4.1	-0.1	-25.4	38.6*
CCNCCC(=O)N1c2ccccc2Sc2ccc(C(F)(F)F)cc21	-24.0	-7.0	9.2	-17.2	72.6*
COc1ccc(C(=O)NCc2ccc3c(c2)CCN3C(=O)c2ccccc2)cc1	4.0	.	0.9	.	.

High-throughput results from PubChem BioAssay.
